# Records with an inconclusive call do not appear. A number with no mark means an inactive call. The source made the active and inactive calls. The call rests on the fitted dose curve; in most records, active means well fitted inhibition curve with a large enough effect; inconclusive means small, poorly fitted or top-dose-only effect; inactive means flat fitted curve, though single readings scatter.
# Key:
# HEK293 = assay: Cytotoxic Profiling of Annotated Libraries Using Quantitative High-Throughput Screening (AID 1296008); conditions: Five cell lines viability, CellTiter-Glo ATP luminescence, 48-72 h; max response: stronger effect = lower value; further: potency means the concentration at half of the fitted maximal effect; on max response: on the % scale 0 is the no-effect control and ±100 the full control effect
# In short: (§1)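 Cells exposed to compounds for 48 or 72 hr at 37 degrees Celsius. Viability read as ATP-coupled luminescence with CellTiter-Glo after 10 min at room temperature.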
# HaCat [1] = assay: as above; conditions: Five cell lines viability, CellTiter-Glo ATP luminescence, 48-72 h; max response: stronger effect = lower value
# In short: as §1
# NIH3T3 = assay: as above; conditions: Five cell lines viability, CellTiter-Glo ATP luminescence, 48-72 h; max response: stronger effect = lower value
# In short: as §1
# HACAT [2] = assay: qHTS assay to identify novel small-molecules to repurpose for Merkel cell carcinoma treatment (AID 1296009); conditions: MCC and control cell lines, CellTiter-Glo viability, 72 h; at 44.8 µM (top of the series) unless noted
# In short: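 Dose-response viability screen; 72 hr exposure at 37 degree celsius; CellTiter-Glo added, 10 min room temperature, luminescence read; RLUs scaled between no-cell and DMSO wells.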
# Further: nearly all actives have a fitted effect of over 60% in size.
smiles,measurement,setting,value
COc1ccc2c(c1)C(C(=O)N(Cc1ccc(N(C)C)cc1)c1ccc(C(C)C)cc1)CCC2 (centres undefined),Potency,HEK293,11.6 µM (active)
same,max response,HaCat [1],-43.6%
same,max response,NIH3T3,3.67%
CC(=O)O[C@H]1C[C@H](OC(C)=O)[C@]2(C)[C@H](CC[C@@]34O[C@@H]3C3=C(C)C(=O)O[C@@H]3C[C@H]42)C1(C)C,Potency,HEK293,5.63 µM (active)
same,outcome,HaCat [1],inactive
same,max response,NIH3T3,-18%
same,outcome,HACAT [2],inactive [at 17.4 µM]
O=C(Nc1ccc(C(O)(C(F)(F)F)C(F)(F)F)cc1)c1ccc(C(F)(F)F)cc1,Potency,HEK293,10.3 µM (active)
same,Potency,HaCat [1],8.2 µM (active)
same,Potency,NIH3T3,20.6 µM (active)
CC1CCCC(O)CCC/C=C/c2cc(OS(=O)(=O)O)cc(O)c2C(=O)O1 (centres undefined),max response,HEK293,-20.5%
same,max response,HaCat [1],0.348%
same,outcome,NIH3T3,inactive
COc1ccc(-c2ccc3c(N4CCOCC4C)nc(N4CCOCC4C)nc3n2)cc1CO (centres undefined),Potency,HEK293,0.146 µM (active)
same,Potency,HaCat [1],2.91 µM (active)
same,Potency,NIH3T3,0.231 µM (active)
O=C(Nc1ccccc1)N1CCC(Cc2cnc3ccccc3c2)CC1,max response,HEK293,-99.9%
same,max response,HaCat [1],-1.9%
same,max response,NIH3T3,2.45%
CCc1cnc(N2CCC(c3nc(COc4ccc(-n5cnnn5)cc4)cs3)CC2)nc1,Potency,HEK293,13 µM (active)
same,outcome,HaCat [1],inactive
same,max response,NIH3T3,-9.02%
same,outcome,HACAT [2],inactive
Cc1nc(NC(=O)N2CCCC2C(N)=O)sc1-c1ccnc(C(C)(C)C(F)(F)F)c1 (centres undefined),Potency,HEK293,10.3 µM (active)
same,Potency,HaCat [1],2.31 µM (active)
same,Potency,NIH3T3,9.2 µM (active)
Cc1cc(-c2cnc(N)c3c(-c4ccc5scnc5c4)csc23)n(C)n1,Potency,HEK293,8.2 µM (active)
same,max response,HaCat [1],-13.1%
same,Potency,NIH3T3,11.6 µM (active)

# Source: PubChem BioAssay (NCATS)
